# Records with an inconclusive call do not appear. Activity calls are given as the source filed them. The call rests on the fitted dose curve.
# Assay: Nuclear factor erythroid 2-related factor 2/antioxidant responsive element (Nrf2/ARE) small molecule agonists: luciferase reporter gene qHTS assay in human keratinocytes (AID 1919969); further: nearly all actives have a fitted effect of over 35% in size
# Details: KeratinoSens HaCaT ARE-luciferase, luminescence, 24 h; series mostly up to 92.4 µM; activity, positive = activation: at the top concentration
# Description: National Center for Advancing Translational Sciences [NCATS]
# Division of Preclinical Innovation [DPI]
# U.S. Environmental Protection Agency [EPA]
# National Institutes of Environmental Health Sciences [NIEHS]
# National Toxicology Program [NTP]
# U.S. Food and Drug Administration [FDA]
# Oxidative stress has been implicated in the pathogenesis of a variety of diseases ranging from cancer to neurodegeneration. The antioxidant response element (ARE) signaling pathway plays an important role in the amelioration of oxidative stress. The KeratinoSens (Givaudan, Switzerland) is an in vitro test method which quantifies luciferase induction as a measure of activation of Keap1-Nrf2-antioxidationt/electrophile response element (ARE) dependant pathway in HaCaT human keratinocytes stably transfected with a selectable plasmid. The KeratinoSens assay is a cell-based assay with a reporter cell line to detect potential skin sensitizers by their ability to induce the Nrf2/ARE-response. The activation of the report gene under culture conditions can be detected by ONE-Glo Luciferase Assay System (Promega, Madison, WI). This cell line has been used to screen the Tox21 10K compound library to identify agonists that induce oxidative stress. The cytotoxicity of the Tox21 compound library against the KS-ARE cell line was tested in parallel by measuring the cell viability using CellTiter- Fluor assay system (Promega, Madison, WI) in the same wells.
# HaCaT derived cell line KeratinoSens were dispensed at 1,500 cells/5uL/well in 1536-well white wall/solid bottom plates using a Multidrop Combi (ThermoFisher Scientific, Waltham, MA) dispenser. After the assay plates were incubated at 37 C/5% CO2 for 5 h, 23 nL of compounds dissolved in DMSO, positive controls or DMSO only was transferred to the assay plate by a pintool workstation (Kalypsys, San Diego, CA). The plates were incubated at 37 C/5% CO2 for 23 h, followed by addition of 1uL/well of CellTiter-Fluor reagent into the assay plates using a Flying Reagent Dispenser (Aurora Discovery, San Diego, CA) for cell viability readout that measures cytotoxicity. After 1 h incubation at 37 C/5% CO2 the fluorescence intensity was measured using a ViewLux (PerkinElmer, Shelton, CT) plate reader. Then 4uL/well of One-Glo were added using a Flying Reagent Dispenser. After the plates were incubated at room temperature for 30 min, the luminescence intensity in the assay plates was measured using ViewLux plate reader.
# On the % scale 0 is the no-effect control and ±100 the full control effect; potency means the concentration at half of the fitted maximal effect.
Structure (SMILES),"activity, positive = activation",Potency
CC(C)NCC(O)COc1ccc(CC(N)=O)cc1 (stereo not given),-6.41% (inactive),–
O=C(O)c1ccccc1-c1ccc(C(F)(F)F)cc1,-3.64% [at 42.5 µM] (inactive),–
C=C(C)C(=O)OCCO,-0.848% (inactive),–
C=C(C)C1CCC(C)(O)CC1 (stereo not given),4.04% (inactive),–
COc1nccnc1CC(C)C,-5.63% (inactive),–
CC(C)C[C@H]1C(=O)N2CCC[C@H]2[C@]2(O)O[C@](NC(=O)[C@@H]3C=C4c5cccc6[nH]c(Br)c(c56)C[C@H]4N(C)C3)(C(C)C)C(=O)N12,-12.9% [at 42.5 µM] (inactive),–
C[C@H](CCC(=O)O)[C@H]1CC[C@H]2[C@@H]3CC[C@@H]4C[C@H](O)CC[C@]4(C)[C@H]3CC[C@]12C,2.57% (inactive),–
O=c1[nH]c2ccc(S(=O)CCN3CCC(Cc4ccc(F)cc4)CC3)cc2o1 (stereo not given),–,61.1 µM (active)
Cc1nc([N+](=O)[O-])cn1-c1ccc([N+](=O)[O-])cc1,-2.85% [at 42.5 µM] (inactive),–
CCOC(=O)C(F)(F)F,-2.93% (inactive),–
C#Cc1cccc(Nc2ncnc3cc(OCCOC)c(OCCOC)cc23)c1,-21.2% [at 42.5 µM] (inactive),–
CCCCCCCCn1sc(Cl)c(Cl)c1=O,–,4.86 µM (active)
NC(=O)C1(N2CCCCC2)CCN(CCCN2c3ccccc3CCc3ccc(Cl)cc32)CC1,-37.7% [at 42.5 µM] (inactive),–
CC(CCO)CCCC(C)(C)O (stereo not given),-6.67% (inactive),–
CCCCNc1ccc(C(=O)OCCN(CC)CC)cc1,9.3% [at 42.5 µM] (inactive),–
CCCCC(CC)COS(=O)(=O)O (stereo not given),-7.63% (inactive),–
CC(COc1ccc(C(C)(C)C)cc1)OS(=O)OCCCl (stereo not given),-31.8% (inactive),–
CCN(Cc1cccc(S(=O)(=O)O)c1)c1ccc(C(=C2C=CC(=[N+](CC)Cc3cccc(S(=O)(=O)O)c3)C=C2)c2ccccc2S(=O)(=O)[O-])cc1,-38.2% [at 42.5 µM] (inactive),–
C/C=C1\C(=O)C[C@H]2[C@@H]3CCC4=CC(=O)CC[C@]4(C)[C@H]3CC[C@]12C,–,2.13 µM (active)
CCc1ccc(O)c(C(C)(C)C)c1,-25.1% (inactive),–

Structure (SMILES),"activity, positive = activation",Potency
CCC(C)(C)c1ccc(CC(C)CN2C[C@@H](C)O[C@@H](C)C2)cc1 (stereo not given in full),-38.5% [at 42.5 µM] (inactive),–
N[C@@H](CS)C(=O)O,2.04% (inactive),–
CCOC(=O)COC(=O)c1cc(Oc2ccc(C(F)(F)F)cc2Cl)ccc1[N+](=O)[O-],0.0423% (inactive),–
Cc1oc(=O)oc1CN1CCN(c2cc3c(cc2F)c(=O)c(C(=O)O)c2n3C(C)S2)CC1 (stereo not given),-4.72% [at 42.5 µM] (inactive),–
CC1=C(C=O)C(C)(C)CCC1,1.76% (inactive),–
CCCCC/C=C\C=C\C(=O)OCC,–,25.4 µM (active)
COc1cccc(CCc2ccccc2OCC(CN(C)C)OC(=O)CCC(=O)O)c1 (stereo not given),-3.42% [at 42.5 µM] (inactive),–
CC(=O)OC(OC(C)=O)c1ccc([N+](=O)[O-])o1,–,24.8 µM (active)
COC(=O)CC(C)CCC=C(C)C (stereo not given),–,68.6 µM (active)
CC1=CC(=O)/C(=C(/C)O)C(=O)O1,-6.62% (inactive),–
CC(N=C(NC#N)Nc1ccncc1)C(C)(C)C (stereo not given),-7.88% [at 42.5 µM] (inactive),–
CCN(Cc1ccccc1)c1ccccc1,-22.9% (inactive),–
CN(C/C=C/c1ccccc1)Cc1cccc2ccccc12,6.06% [at 42.5 µM] (inactive),–
CCOCCn1c(N2CCCN(C)CC2)nc2ccccc21,1.76% [at 42.5 µM] (inactive),–
C=CCOC(=O)COCCC(C)C,0.485% (inactive),–
CCc1cc(C2=C(C(=O)O)N(c3ccccc3C(F)(F)F)S(=O)(=O)c3ccccc32)cc2c1OCO2,-13.4% (inactive),–
CCOc1ccccc1OCCN[C@H](C)Cc1ccc(OC)c(S(N)(=O)=O)c1,-1.59% [at 42.5 µM] (inactive),–
c1ccc(-c2ccc(-c3ccccc3)cc2)cc1,16.6% [at 19 µM] (inactive),–
CCCCCCCCCCCCCCCCCCNC(=O)OC1CCN(C(=O)OC[C@H](COC(=O)N(Cc2cccc[n+]2CC)C(=O)c2ccccc2OC)OC)CC1,-39.7% [at 42.5 µM] (inactive),–
CCCCCCCCCCCCCCCCCCCl,-2.4% [at 8.39 µM] (inactive),–

# — PubChem BioAssay (Tox21)
